Assay results from PubChem BioAssay.
For some assays here: Measured potencies and affinities stand elsewhere. Active and inactive are the calls of the source. Unless noted, how the calls were made is not given here.

Columns and labels:
[1] = antimalarial activity against Dd2 strain (AID 2302;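 active means growth inhibition above 50% at the single 2 µM test dose, taken to imply half-maximal potency below 2 µM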;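 further: 0% = DMSO untreated growth and 100% = chloroquine plus artemisinin killed control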); settings: P. falciparum Dd2 in RBCs, LDH growth readout, 72 h; at 2 µM; active compounds read high
[2] = HepG2 cytotoxicity, primary screen, cytotoxicity control for P. falciparum antimalarial project, cell-based, ATP luminescence (AID 2303;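 active means inhibition above 50%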;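 further: 0% = DMSO wells and 100% = digitonin-killed cells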); settings: HepG2 viability, 24-48 h, at 10 µM, active compounds read high
[3] = molecular target: L-lactate dehydrogenase (Plasmodium falciparum (isolate CDC / Honduras)) (UniProt Q27743); assay: PfLDH activity inhibition – cell lysate, 3D7 strain, counter-screen for P. falciparum growth inhibition project (AID 2304);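 further: 0% = vehicle and 100% = reference inhibitor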; settings: P. falciparum 3D7 crude extract, LDH APAD/NBT absorbance; at 2 µM; active compounds read high
Chain of L-lactate dehydrogenase (Plasmodium falciparum (isolate CDC / Honduras)) (Q27743 whole entry, looked up): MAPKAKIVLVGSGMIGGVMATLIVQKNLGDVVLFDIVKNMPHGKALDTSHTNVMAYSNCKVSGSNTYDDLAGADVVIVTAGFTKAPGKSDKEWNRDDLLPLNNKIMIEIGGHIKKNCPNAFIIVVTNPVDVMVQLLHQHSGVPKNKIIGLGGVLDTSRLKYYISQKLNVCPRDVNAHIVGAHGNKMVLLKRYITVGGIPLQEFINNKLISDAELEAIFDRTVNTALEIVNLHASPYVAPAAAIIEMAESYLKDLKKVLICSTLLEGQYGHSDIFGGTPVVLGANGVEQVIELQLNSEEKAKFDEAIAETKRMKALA

[4] = inhibition of 3D7 malaria parasite growth – strain 3D7 (AID 2306);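 further: 0% = DMSO wells and 100% = chloroquine plus artemisinin control wells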; settings: P. falciparum 3D7 erythrocytic growth, LDH absorbance, 72 h; at 2 µM; active compounds read high
[5] = molecular target: Calcium-dependent protein kinase 1 (Plasmodium falciparum (isolate 3D7)) (UniProt P62344); assay: PfCDPK1 kinase inhibitors, biochemical, TCAMS library (AID 1159585; cut-off not given, nearly all actives have IC50 up to about 0.98 µM;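 further: inhibitors leave more ATP so luminescence rises with inhibition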); settings: recombinant PfCDPK1, Kinase-Glo ATP depletion luminescence
Chain of Calcium-dependent protein kinase 1 (Plasmodium falciparum (isolate 3D7)) (P62344 whole entry, looked up): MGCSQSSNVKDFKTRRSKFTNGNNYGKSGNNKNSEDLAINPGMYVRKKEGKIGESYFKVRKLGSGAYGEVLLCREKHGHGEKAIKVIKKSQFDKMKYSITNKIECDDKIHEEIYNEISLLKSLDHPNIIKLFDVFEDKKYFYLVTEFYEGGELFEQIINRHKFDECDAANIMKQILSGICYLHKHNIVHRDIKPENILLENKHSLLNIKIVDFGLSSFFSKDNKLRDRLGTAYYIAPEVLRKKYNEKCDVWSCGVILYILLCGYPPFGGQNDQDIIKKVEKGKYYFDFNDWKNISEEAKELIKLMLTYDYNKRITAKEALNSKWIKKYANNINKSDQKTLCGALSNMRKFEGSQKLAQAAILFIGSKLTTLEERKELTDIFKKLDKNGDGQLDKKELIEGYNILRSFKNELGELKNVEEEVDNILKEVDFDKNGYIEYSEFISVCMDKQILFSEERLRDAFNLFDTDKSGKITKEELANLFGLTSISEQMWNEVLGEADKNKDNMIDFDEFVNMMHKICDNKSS

[6] = molecular target: Plasmodium falciparum protein kinase 6 (PK6, PF3D7_1337100) (UniProt Q8IDW1); assay: PfPK6 kinase inhibitors, biochemical, TCAMS library (AID 1159586); settings: recombinant PfPK6, Kinase-Glo ATP depletion luminescence
Chain of Plasmodium falciparum protein kinase 6 (PK6, PF3D7_1337100) (Q8IDW1 1-305): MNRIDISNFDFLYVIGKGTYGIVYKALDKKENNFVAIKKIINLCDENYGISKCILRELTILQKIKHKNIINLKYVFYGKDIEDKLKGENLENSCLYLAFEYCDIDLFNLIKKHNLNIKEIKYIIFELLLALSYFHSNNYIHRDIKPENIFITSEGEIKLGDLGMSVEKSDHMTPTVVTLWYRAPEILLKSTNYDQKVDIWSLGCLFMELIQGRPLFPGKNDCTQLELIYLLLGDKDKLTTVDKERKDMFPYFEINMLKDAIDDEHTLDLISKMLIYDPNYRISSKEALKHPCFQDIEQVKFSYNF

[7] = molecular target: Protein kinase 7 (PK7), Plasmodium falciparum 3D7 (PF3D7_0213400) (UniProt Q7YTF7); assay: inhibition of Plasmodium PK7 catalytic activity – biochemical, TCAMS antimalarial set, Kinase-Glo luminescence (AID 1159587); settings: recombinant PfPK7, Kinase-Glo ATP depletion luminescence
Chain of Protein kinase 7 (PK7), Plasmodium falciparum 3D7 (PF3D7_0213400) (Q7YTF7 1-343): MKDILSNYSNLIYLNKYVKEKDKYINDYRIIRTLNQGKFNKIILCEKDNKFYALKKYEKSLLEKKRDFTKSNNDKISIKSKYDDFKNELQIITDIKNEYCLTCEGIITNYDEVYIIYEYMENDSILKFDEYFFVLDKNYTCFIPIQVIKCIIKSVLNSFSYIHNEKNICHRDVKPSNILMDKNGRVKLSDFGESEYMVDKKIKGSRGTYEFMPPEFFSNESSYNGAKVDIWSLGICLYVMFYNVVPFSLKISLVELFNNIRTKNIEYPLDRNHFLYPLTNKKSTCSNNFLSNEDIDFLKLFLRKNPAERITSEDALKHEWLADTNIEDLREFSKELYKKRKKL

[8] = molecular target: Calcium-dependent protein kinase 4 (Plasmodium falciparum (isolate 3D7)) (UniProt Q8IBS5); assay: PfCDPK4 kinase inhibitors, biochemical, TCAMS library (AID 1159588; cut-off not given, nearly all actives have IC50 up to about 0.91 µM); settings: recombinant PfCDPK4, Kinase-Glo ATP depletion luminescence
Chain of Calcium-dependent protein kinase 4 (Plasmodium falciparum (isolate 3D7)) (Q8IBS5 whole entry, looked up): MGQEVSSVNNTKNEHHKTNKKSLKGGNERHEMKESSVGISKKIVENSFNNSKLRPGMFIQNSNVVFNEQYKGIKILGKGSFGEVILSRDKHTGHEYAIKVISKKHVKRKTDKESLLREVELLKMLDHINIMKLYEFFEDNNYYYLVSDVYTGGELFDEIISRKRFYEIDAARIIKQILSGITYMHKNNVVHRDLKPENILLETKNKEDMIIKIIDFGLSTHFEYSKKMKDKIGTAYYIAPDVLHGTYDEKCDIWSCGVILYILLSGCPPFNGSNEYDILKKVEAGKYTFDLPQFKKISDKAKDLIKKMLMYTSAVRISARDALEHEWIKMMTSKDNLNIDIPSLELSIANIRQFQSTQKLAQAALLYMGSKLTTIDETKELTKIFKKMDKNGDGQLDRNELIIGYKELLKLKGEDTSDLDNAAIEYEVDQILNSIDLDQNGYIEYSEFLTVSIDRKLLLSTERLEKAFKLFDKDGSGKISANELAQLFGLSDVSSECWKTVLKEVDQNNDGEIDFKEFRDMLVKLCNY

O=C(N[C@H]1CCN(Cc2ccc(OCCN3CCCC3)c(Cl)c2)C1)c1ccc(Cl)c(Cl)c1
inactive: growth inhibition [1] 46% | inhibition [3] -1% | outcome [5] | outcome [6] | outcome [7] | outcome [8]
active: inhibition [2] 68% | growth inhibition [4] 101%

CCN(CCCN1CCCCC1)c1cc(C)nc(Nc2ccc(C(F)(F)F)cc2)n1
inactive: inhibition [2] 26% | inhibition [3] -3% | outcome [5] | outcome [6] | outcome [7] | outcome [8]
active: growth inhibition [1] 99% | growth inhibition [4] 102%

COc1ccc2nccc([C@@H](O)CN3CC[C@H](NCc4ccc5c(n4)NC(=O)CS5)[C@H](F)C3)c2c1
inactive: inhibition [2] 5% | inhibition [3] 0% | outcome [5] | outcome [6] | outcome [7] | outcome [8]
active: growth inhibition [1] 88% | growth inhibition [4] 89%

Cc1ccc2nc(/C=C/c3cccc4cc[nH]c34)[nH]c2c1
inactive: inhibition [2] 9% | inhibition [3] -3% | outcome [5] | outcome [6] | outcome [7] | outcome [8]
active: growth inhibition [1] 92% | growth inhibition [4] 100%

COc1cc(CNC[C@@H](O)[C@H](Cc2ccccc2)NC(=O)c2cc(C3CCCC3)cc(N3CCCS3(=O)=O)c2)cc(OC)c1
active: growth inhibition [1] 94% | growth inhibition [4] 95%
inactive: inhibition [2] 31% | inhibition [3] 2% | outcome [5] | outcome [6] | outcome [7] | outcome [8]

O=S(=O)(c1ccc(OCc2ccc(Cl)cc2)cc1)c1cc2c(cc1O)CCN(C1CCC1)CC2
inactive: inhibition [2] 11% | inhibition [3] 3% | outcome [5] | outcome [6] | outcome [7] | outcome [8]
active: growth inhibition [1] 63% | growth inhibition [4] 99%

COc1cc(Cc2cnc(N)nc2N)ccc1OCc1cccc(Oc2ccccc2)c1
inactive: growth inhibition [1] 21% | inhibition [2] 18% | inhibition [3] 0% | outcome [5] | outcome [6] | outcome [7] | outcome [8]
active: growth inhibition [4] 84%

CC(=O)Nc1ccc(CCNC(C)Cc2ccc(C(=O)Nc3ccc(CC(C)NCCc4cccc(Cl)c4)cc3)cc2)cc1 (stereo unspecified)
active: growth inhibition [1] 84% | inhibition [2] 50% | growth inhibition [4] 100%
inactive: inhibition [3] -7% | outcome [5] | outcome [6] | outcome [7] | outcome [8]

O=C(/C=C/c1ccc(Cl)c(Cl)c1)N1CCC(CCCN2CCC(c3c[nH]c4ccc(O)cc34)CC2)CC1
active: growth inhibition [1] 99% | inhibition [2] 60% | growth inhibition [4] 102%
inactive: inhibition [3] 1% | outcome [5] | outcome [6] | outcome [7] | outcome [8]

Cc1cc(NN=CC=Cc2ccccc2)c2cc(F)ccc2n1
active: growth inhibition [4] 101%
inactive: growth inhibition [1] 36% | inhibition [2] 8% | inhibition [3] -2% | outcome [5] | outcome [6] | outcome [7] | outcome [8]

O=c1sn(-c2csc3ccccc23)c2ccccc12
active: growth inhibition [1] 54% | growth inhibition [4] 94%
inactive: inhibition [2] 14% | inhibition [3] -6% | outcome [5] | outcome [6] | outcome [7] | outcome [8]

COc1cc2nc(N[C@@H](CO)c3ccccc3)nc(NCc3ccccc3)c2cc1OC
active: growth inhibition [1] 71% | growth inhibition [4] 101%
inactive: inhibition [2] 6% | inhibition [3] 1% | outcome [5] | outcome [6] | outcome [7] | outcome [8]

CCCC(C)NC(=O)[C@H](CC1CCCCC1)NC(=O)c1ccc(O)c(-c2cccc(C(F)(F)F)c2)c1 (stereo partly specified)
inactive: inhibition [2] -5% | inhibition [3] 5% | outcome [5] | outcome [6] | outcome [7] | outcome [8]
active: growth inhibition [1] 98% | growth inhibition [4] 100%

O=C(Nc1ccc(C(F)(F)F)cc1)c1ccc(S(=O)(=O)NC2CCN(CC3CCCCC3)C2)cc1 (stereo unspecified)
inactive: growth inhibition [1] 16% | inhibition [2] 33% | inhibition [3] 5% | outcome [5] | outcome [6] | outcome [7] | outcome [8]
active: growth inhibition [4] 99%

CCc1c[nH]c2c(N(c3ccccc3)S(C)(=O)=O)cc(C(=O)N[C@@H](Cc3ccccc3)[C@H](O)CNC(C)(C)CCCC(C)C)cc12
active: growth inhibition [1] 96% | inhibition [2] 99% | growth inhibition [4] 98%
inactive: inhibition [3] -1% | outcome [5] | outcome [6] | outcome [7] | outcome [8]

CC(C)(C)c1ccc(CNC(=O)c2ccc(-c3nc4ccc(C(C)(C)C)cc4[nH]3)cc2)cc1
active: growth inhibition [4] 96%
inactive: growth inhibition [1] 49% | inhibition [2] 21% | inhibition [3] 3% | outcome [5] | outcome [6] | outcome [7] | outcome [8]

CC(C)OC(=O)c1ccc(NC(=O)N[C@@H](Cc2ccc(O)cc2)C(=O)NC2CCC(CCN3[C@@H]4CC[C@H]3c3ccccc34)CC2)cc1 (stereo partly specified)
active: growth inhibition [1] 67% | growth inhibition [4] 95%
inactive: inhibition [2] 3% | inhibition [3] 3% | outcome [5] | outcome [6] | outcome [7] | outcome [8]

CN(C)Cc1cccc(-c2ccc3ccnc(N)c3c2)c1
active: growth inhibition [1] 74% | growth inhibition [4] 99%
inactive: inhibition [2] 21% | inhibition [3] 3% | outcome [5] | outcome [6] | outcome [7] | outcome [8]

O=c1nc(C=Cc2ccc(Br)cc2)oc2ccccc12
active: growth inhibition [1] 66% | growth inhibition [4] 97%
inactive: inhibition [2] -8% | inhibition [3] -1% | outcome [5] | outcome [6] | outcome [7] | outcome [8]

CCc1cc2c3c(N)nc(N)nc3ccc2n1C(C)CC (stereo unspecified)
active: growth inhibition [1] 99% | inhibition [2] 73% | growth inhibition [4] 100%
inactive: inhibition [3] 0% | outcome [5] | outcome [6] | outcome [7] | outcome [8]

Cc1c(Cl)cccc1S(=O)(=O)Nc1ccc(CCN2CCC(N)CC2)cc1
active: growth inhibition [4] 90%
inactive: growth inhibition [1] 4% | inhibition [2] 23% | inhibition [3] 0% | outcome [5] | outcome [6] | outcome [7] | outcome [8]

COc1cc2nc(NCCc3ccccc3)nc(NCCc3ccccc3)c2cc1OC
active: growth inhibition [1] 100% | inhibition [2] 99% | growth inhibition [4] 101%
inactive: inhibition [3] 2% | outcome [5] | outcome [6] | outcome [7] | outcome [8]

CCOc1cc(C)ccc1C1CCN(CCCCNC(=O)c2ccc(-c3ccc(C(F)(F)F)cn3)cc2)CC1
active: inhibition [2] 55% | growth inhibition [4] 99%
inactive: growth inhibition [1] 45% | inhibition [3] 5% | outcome [5] | outcome [6] | outcome [7] | outcome [8]

Nc1nc(N)c2c(Oc3cccc4ccccc34)cccc2n1
active: growth inhibition [4] 96%
inactive: growth inhibition [1] 10% | inhibition [2] 42% | inhibition [3] 6% | outcome [5] | outcome [6] | outcome [7] | outcome [8]

Oc1ccccc1CN1CCN(C(c2ccccc2)c2ccccc2)CC1
inactive: inhibition [2] -4% | inhibition [3] -1% | outcome [5] | outcome [6] | outcome [7] | outcome [8]
active: growth inhibition [1] 90% | growth inhibition [4] 98%

CCOC(=O)c1[nH]c(-c2ccc(Cl)cc2)nc1NC(=S)NCCCN1CCOCC1
inactive: growth inhibition [1] 33% | inhibition [2] 22% | inhibition [3] -4% | outcome [5] | outcome [6] | outcome [7] | outcome [8]
active: growth inhibition [4] 92%

CCC1(CC)N=C(N)N=C(N)N1OCc1ccc(Cl)c(Cl)c1
inactive: growth inhibition [1] 49% | inhibition [2] 49% | inhibition [3] -1% | outcome [5] | outcome [6] | outcome [7] | outcome [8]
active: growth inhibition [4] 94%

CN(CC1CCC(NC(=O)/C=C/c2ccc(Cl)c(Cl)c2)CC1)C1CCC(c2c[nH]c3ccccc23)CC1 (stereo unspecified)
active: growth inhibition [1] 53% | inhibition [2] 53% | growth inhibition [4] 99%
inactive: inhibition [3] -3% | outcome [5] | outcome [6] | outcome [7] | outcome [8]

CCCCCCN1CCCN(Cc2ccc(C(=O)Nc3ccc(F)c(F)c3)cc2)CC1
inactive: growth inhibition [1] 48% | inhibition [3] -8% | outcome [5] | outcome [6] | outcome [7] | outcome [8]
active: inhibition [2] 50% | growth inhibition [4] 84%

Cc1nnsc1C(=O)Nc1ccc(-c2cccc(-c3nc4c(C)cccc4[nH]3)c2)cc1
inactive: growth inhibition [1] 47% | inhibition [2] 23% | inhibition [3] 4% | outcome [5] | outcome [6] | outcome [7] | outcome [8]
active: growth inhibition [4] 98%

N#Cc1ccc(C(=O)Nc2ccc(Cl)c(N3CCN(CCc4ccccc4)CC3)c2)cc1
inactive: growth inhibition [1] 35% | inhibition [2] 5% | inhibition [3] 5% | outcome [5] | outcome [6] | outcome [7] | outcome [8]
active: growth inhibition [4] 90%

CC(=O)Nc1cccc(NC(=O)CSc2ccc(-c3nc4ccccc4[nH]3)cn2)c1
inactive: inhibition [2] 22% | inhibition [3] -4% | outcome [5] | outcome [6] | outcome [7] | outcome [8]
active: growth inhibition [1] 73% | growth inhibition [4] 97%

CN1CCCN(Cc2ccc(-c3ccc(NC(=O)c4cccc(Cl)c4)cc3)cc2)CC1
active: growth inhibition [1] 64% | inhibition [2] 55% | growth inhibition [4] 95%
inactive: inhibition [3] 2% | outcome [5] | outcome [6] | outcome [7] | outcome [8]

O=C(O)c1ccc(OCOCOc2ccc(C(=O)O)c(O)c2)cc1O
inactive: growth inhibition [1] 0% | inhibition [2] -2% | inhibition [3] 6% | outcome [5] | outcome [6] | outcome [7] | outcome [8]
active: growth inhibition [4] 99%

CC(=O)c1cccc(S(=O)(=O)NCCCNc2nc3cc(C)cc(C)c3cc2C#N)c1
active: growth inhibition [1] 75% | growth inhibition [4] 95%
inactive: inhibition [2] 11% | inhibition [3] 1% | outcome [5] | outcome [6] | outcome [7] | outcome [8]

COc1ccnc(NCCCNCc2cn(S(=O)(=O)c3ccccc3)c3ccccc23)c1
inactive: growth inhibition [1] 18% | inhibition [3] -2% | outcome [5] | outcome [6] | outcome [7] | outcome [8]
active: inhibition [2] 57% | growth inhibition [4] 99%

COc1ccc(C(=O)CCC(=O)N(Cc2ccc(-c3ccc(CNCCc4ccc(S(C)(=O)=O)cc4)cn3)cc2)C(C)CN(C)C)cc1F (stereo unspecified)
inactive: inhibition [2] 13% | inhibition [3] -8% | outcome [5] | outcome [6] | outcome [7] | outcome [8]
active: growth inhibition [1] 85% | growth inhibition [4] 98%
